High-throughput results from PubChem BioAssay.
Shown is part of a subset that was picked to be rich in hits.
SF-1 inh = SF-1 (human) inhibition | Q13285 | inhibition, % at 10 µM | 0.55% of 65,000 active | AID 525 | CHO-K1 Gal4-SF-1 LBD luciferase reporter;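 active means inhibition above the mean inhibition of all tested compounds plus 3 SD, cut at about 48% in these data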;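 further: 0% = SF-1 transfected cells with DMSO and 100% = mock-transfected cells lacking SF-1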
Active calls of the source: *.

SMILES	SF-1 inh
O=S1(=O)C=C(Sc2nnc(-c3ccccc3)o2)c2ccccc21	65.6*
COc1ccc(-c2ccc(CCC(=O)O)n2C(C)C)cc1	-18.7
Cn1c(N)c(C(=O)CSc2nc3ccccc3n2-c2ccccc2)c(=O)n(C)c1=O	-13.0
CCSc1nnc(NC(=O)c2ccccn2)s1	55.4*
Brc1cccc(-c2nnc(-c3ccccc3)o2)c1	-60.5
O=C(Nc1nc(-c2ccc3c(c2)OCO3)cs1)C1CC1	-51.1
CCOC(=O)COc1nc(Nc2ccccc2C)nc(N(C)C)n1	-6.6
O=C(Nc1cccc(C(F)(F)F)c1)C1CCN(S(=O)(=O)c2cnc[nH]2)CC1	2.2
CN(C)CCN1C(=O)C(=O)/C(=C(/O)c2ccccc2)C1c1ccccc1F (stereo not given)	-2.2
O=C(NC1CC1)C1CC(=O)N(C2CCCCC2)C1 (stereo not given)	-2.1
COc1nc(OC)nc(N2CCC(C(=O)NCC3CCCCC3)CC2)n1	-7.9
COc1ccc(CNc2ccc3c(c2)nc(C)n3C)cc1	-78.7
CCOc1ccc(-c2cc(CCCC(=O)NCCc3ccc(OC)c(OC)c3OC)no2)cc1	52.0*
COCCCNC(=O)CCN1C(=O)COc2ccccc21	8.9
CC(=O)NC1(C(F)(F)F)NC(=O)N(CC(C)C)C1=O (stereo not given)	3.7
COc1ccc2[nH]c3nc(SC(C)C)nnc3c2c1	62.7*
COc1cc(C2C(C#N)=C(N)Oc3cc(C)n(CC4CCCO4)c(=O)c32)cc2c1OCO2 (stereo not given)	-5.1
Cc1cccc(-n2ncc3c(NCc4ccco4)ncnc32)c1	-93.2
COc1ccc(-c2cc3nc4n(c(=O)c3s2)CCC4)cc1	78.2*
COC(=O)c1oc2ccc(Br)cc2c1NC(=O)c1ccccc1	12.3
COCCn1c(SCc2nc3ccccc3s2)nc2ccccc21	-50.3
COC(=O)c1ccc(NC(=O)CN(c2ccc(OC)cc2)S(C)(=O)=O)cc1	-74.8
CCc1ccc2oc(-c3cc(N)ccc3Cl)nc2c1	16.7
CCOC(=O)c1cccc(NC(=O)Cn2cc3c(n2)CCC(C)C3)c1 (stereo not given)	13.2
CN=Cc1cc(-c2ccccc2)sc1O	-55.6
CCOC(=O)N1CCN(S(=O)(=O)c2ccc3c(c2)CCN3C(=O)CC)CC1	19.5
O=C(CCN1CCN(c2ccccc2)CC1)Nc1nccs1	7.9
